Data taken from PubChem BioAssay (NCI).
The panel holds about 83,000 compounds, 20% with a hit somewhere; the sample as a whole holds those more often.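 Each cell line was grown in a 96-well plate and treated with one concentration of compound for 48 hours. Values below 10 were considered active.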 Values without a mark were called inactive. Activity calls are given as the source filed them.

Assays:
Experiment in all cases: NCI-60 one-dose screen, 48 h (100 = growth as untreated, 0 = no growth, -100 = all killed)
Details in all cases: 10 µM unless noted
NCI-H23 lung = test system: NCI-H23 lung
NCI-H226 lung = test system: NCI-H226 lung
NCI-H322M lung = test system: NCI-H322M lung
HOP-62 NSCLC = test system: HOP-62 NSCLC
NCI-H460 lung = test system: NCI-H460 lung
HOP-92 NSCLC = test system: HOP-92 NSCLC
NCI-H522 lung = test system: NCI-H522 lung
A549/ATCC NSCLC = test system: A549/ATCC NSCLC
786-0 renal = test system: 786-0 renal
COLO 205 colon = test system: COLO 205 colon
DU-145 prostate = test system: DU-145 prostate
K-562 leukemia = test system: K-562 leukemia
MALME-3M melanoma = test system: MALME-3M melanoma
MDA-MB-231 breast = test system: MDA-MB-231 breast
RXF 393 renal = test system: RXF 393 renal
SF-268 CNS = test system: SF-268 CNS
SF-295 CNS = test system: SF-295 CNS
SF-539 CNS = test system: SF-539 CNS
M14 melanoma = test system: M14 melanoma

Structure (SMILES) | growth (NCI-H23 lung) | growth (NCI-H226 lung) | growth (NCI-H322M lung) [%] | growth (HOP-62 NSCLC) | growth (NCI-H460 lung) | growth (HOP-92 NSCLC) | growth (NCI-H522 lung) | growth (A549/ATCC NSCLC) [%] | growth (786-0 renal) | growth (COLO 205 colon) | growth (DU-145 prostate) | growth (K-562 leukemia) | growth (MALME-3M melanoma) | growth (MDA-MB-231 breast) | growth (RXF 393 renal) | growth (SF-268 CNS) | growth (SF-295 CNS) | growth (SF-539 CNS) | growth (M14 melanoma)
CCN(CC)S(=O)(=O)c1ccc2[nH]c(=O)cc(C(=O)Nc3ccc(OC)cc3OC)c2c1 | 97.8% | 100% | 116 | 105% | 123% | 77.8% | 105% | 110 | 107% | 110% | 157% | 115% | 118% | 98.3% | 9.24% (active) | 95% | 97.9% | 133% | 109%
Cc1nc2scc(-c3ccccc3)n2c(=O)c1CCO | 99.6% | 99.9% | 103 | 92.5% | 100% | 84.6% | 99.1% | 93.6 | 106% | 108% | 108% | 98.4% | 102% | 97.3% | 106% | 97.5% | 102% | 100% | 101%
COC(=O)CCCCCN=Cc1c(O)c(O)c(C(C)C)c2cc(C)c(-c3c(C)cc4c(C(C)C)c(O)c(O)c(C=NCCCCCC(=O)OC)c4c3O)c(O)c12 | 19.3% | 54.9% | 32 | 18.8% | 8.12% (active) | -5.66% (active) | -21.8% (active) | 20.8 | 28.1% | 13.6% | 23% | 9.57% (active) | 44.4% | 11.9% | 29.2% | 25.6% | 9.3% (active) | 23.7% | 18.6%
C=C1C(=O)O[C@H]2[C@H]1CC/C(COC(=O)NCc1cc(OC)c(OC)c(OC)c1)=C\CC[C@@]1(C)O[C@@H]21 | 86.8% | 76.2% | 99.5 | 80.4% | 94% | 72.4% | -42.6% (active) | 88.1 | 40.3% | 17.6% | 43.3% | 16.3% | 101% | 56.5% | 60.4% | 68.5% | 99.4% | 65.1% | 49.9%
CC(=O)Nc1ccc2c(c1)/C(=C\C=C/c1ccc([N+](C)(C)C)cc1)c1ccccc1-2 | 54.5% | 57.9% | 50.1 | 18.4% | 73.4% | 52% | 18.1% | 43.2 | 55.4% | 58.1% | 73% | 49.5% | 86.5% | 63.7% | 99.1% | 48.6% | 46.5% | 42.4% | 71.5%
CC(Br)C(O)c1cc2c(cc1Br)OCO2 (stereo not drawn) | 100% | 106% | 111 | 102% | 112% | 104% | 99.9% | 103 | 100% | 120% | 109% | 101% | 109% | 111% | 104% | 104% | 110% | 105% | 96%
CN(C)C1CCC(NC2=CC(=O)C=CC2=O)CC1 (stereo not drawn) | 110% | 116% | 102 | 116% | 109% | 118% | 90.2% | 106 | 121% | 128% | 107% | 111% | 115% | 109% | 118% | 99.9% | 128% | 112% | 107%
CC(=O)Oc1cccc(OC(C)=O)c1OC(C)=O | 111% | 97.8% | 99.7 | 92.1% | 110% | 106% | 75.2% | 72.6 | 97.7% | 107% | 108% | 100% | 97.6% | 98.9% | 99.5% | 105% | 99.2% | 99.5% | 95.3%
O=S(=O)(NCCNc1cc(-c2cn(-c3ccccc3)nc2-c2ccccc2)ccn1)c1ccc(F)cc1 | 81.6% | 77.7% | 96.2 | 98.8% | 91.7% | 40.7% | 82.9% | 77.6 | 81.5% | 98.8% | 88.3% | 54.3% | 101% | 80.1% | 75.1% | 83.2% | 87.6% | 103% | 87%
O=C(Nc1ccc(F)c(Cl)c1)c1n[nH]c(=O)c2ccccc12 | 106% | 97.2% | 113 | 102% | 107% | 96.9% | 99.6% | 91.8 | 115% | 105% | 131% | 99.8% | 125% | 98.3% | -29.4% (active) | 99.4% | 84.8% | 124% | 115%
NC(=O)c1cccc(N2Cc3ccccc3OC3=C2C(=O)c2c(O)ccc(O)c2C3=O)c1 | 6.02% (active) | 0.769% (active) | 25.5 | -42% (active) | -27.5% (active) | -91.8% (active) | -73.4% (active) | 24.7 | -80.5% (active) | -82.8% (active) | -96.4% (active) | -19.8% (active) | -82% (active) | -81.9% (active) | -73.1% (active) | -11.4% (active) | 45.4% | -49.3% (active) | -81% (active)
N#Cc1c(NC(=O)c2ccc([N+](=O)[O-])o2)[n+]([O-])c2cc(F)c(F)cc2[n+]1[O-] | 99% | 108% | 119 | 123% | 110% | 96.6% | 101% | 116 | 110% | 132% | 126% | 92.2% | 125% | 114% | 1.39% (active) | 120% | 97% | 137% | 112%
Nc1nn2cc(-c3ccc(Cl)s3)nc2c2ccccc12 | 102% | 94.8% | 96.7 | 76.4% | 86.8% | 67% | 78.5% | 83.9 | 104% | 95.2% | 99% | 85.3% | 101% | 68.9% | 133% | 94.1% | 93.7% | 81.7% | 97%
NC(=O)c1ccc2c(c1)OCO2 | 89.2% | 98.5% | 107 | 112% | 109% | 90.2% | 91.9% | 105 | 105% | 113% | 108% | 115% | 98.3% | 100% | 94.5% | 97.2% | 96.5% | 104% | 101%
CCOC(=O)c1cc(/C(=N\O)c2cc(OC)c(OC)c(OC)c2)n2c(C)cccc12 | 59.3% | 78.8% | 59.2 | 36.2% | 15.3% | 54.6% | -3.5% (active) | 48 | 26.3% | 21.2% | 50.1% | 16.8% | 44.8% | 48.7% | 34.5% | 43% | 11.3% | 15.2% | 20.8%
O=C1NC(Cc2c[nH]c3ccccc23)C(=O)N1Cc1ccc(Cl)cc1 (stereo not drawn) | 107% | 95.5% | 104 | 103% | 110% | 85.8% | 86.7% | 105 | 110% | 96.9% | 116% | 83.9% | 105% | 101% | 116% | 106% | 82.3% | 106% | 110%
OC1CC2c3ccccc3C1c1ccccc12 (stereo not drawn) | 101% | 106% | 114 | 108% | 110% | 96.2% | 102% | 100 | 98.9% | 112% | 117% | 111% | 110% | 110% | 111% | 105% | 107% | 108% | 98.4%
